# Data from the supplement of paper PMC6411743.
# ± gives the standard deviation of the averaged measurements. Of roughly 6,200 targets only a part is listed; those with the largest changes were picked by preference.
# Compound: Nc1ncnc2c1ncn2[C@@H]1O[C@H](COP(=O)(O)OP(=O)(O)NP(=O)(O)O)[C@@H](O)[C@H]1O [adenylyl imidodiphosphate]
# Assay: NP40-soluble protein abundance relative to vehicle (solubility fold change) (ratio); higher = more soluble protein in presence of AMP-PNP
# In short: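 Values are fold changes against the detergent-processed vehicle, based on vsn-normalised intensities. Jurkat crude lysate was treated at eight concentrations from 0.1 to 10 mM (10 min at room temperature, then 3 min at 37 °C), solubilised with 0.8% NP40 and benzonase, ultracentrifuged and analysed by TMT-labelled LC-MS/MS over three independent experiments.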
# Sequence of UniProt A8MW92 (A8MW92 whole entry, one chain of several): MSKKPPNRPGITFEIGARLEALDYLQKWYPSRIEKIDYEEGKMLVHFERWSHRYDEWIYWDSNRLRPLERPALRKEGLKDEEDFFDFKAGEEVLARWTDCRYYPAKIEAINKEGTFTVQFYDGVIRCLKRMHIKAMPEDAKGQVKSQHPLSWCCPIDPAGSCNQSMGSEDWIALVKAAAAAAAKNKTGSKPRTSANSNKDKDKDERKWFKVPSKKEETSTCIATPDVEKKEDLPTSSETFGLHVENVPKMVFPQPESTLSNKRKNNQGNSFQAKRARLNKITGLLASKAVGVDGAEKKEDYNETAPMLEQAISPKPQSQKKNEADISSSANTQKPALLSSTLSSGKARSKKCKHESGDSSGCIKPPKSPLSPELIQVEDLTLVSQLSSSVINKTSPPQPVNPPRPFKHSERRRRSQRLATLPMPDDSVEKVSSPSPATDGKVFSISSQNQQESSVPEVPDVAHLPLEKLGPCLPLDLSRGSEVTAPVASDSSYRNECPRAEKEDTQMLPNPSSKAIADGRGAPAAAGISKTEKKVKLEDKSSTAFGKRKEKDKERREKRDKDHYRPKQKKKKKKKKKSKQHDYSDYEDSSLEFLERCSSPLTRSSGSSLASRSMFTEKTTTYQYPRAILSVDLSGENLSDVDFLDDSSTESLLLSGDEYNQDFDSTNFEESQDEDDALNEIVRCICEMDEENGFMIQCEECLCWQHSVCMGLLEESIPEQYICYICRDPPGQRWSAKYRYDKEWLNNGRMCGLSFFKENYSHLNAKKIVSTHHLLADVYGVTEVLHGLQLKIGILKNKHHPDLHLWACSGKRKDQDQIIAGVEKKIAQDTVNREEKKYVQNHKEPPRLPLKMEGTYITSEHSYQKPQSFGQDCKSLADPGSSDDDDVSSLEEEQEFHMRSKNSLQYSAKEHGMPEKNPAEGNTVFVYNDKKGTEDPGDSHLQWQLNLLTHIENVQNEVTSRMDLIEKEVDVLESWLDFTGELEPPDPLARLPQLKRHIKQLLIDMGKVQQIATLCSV
# Sequence of UniProt A2RU67 (A2RU67 whole entry): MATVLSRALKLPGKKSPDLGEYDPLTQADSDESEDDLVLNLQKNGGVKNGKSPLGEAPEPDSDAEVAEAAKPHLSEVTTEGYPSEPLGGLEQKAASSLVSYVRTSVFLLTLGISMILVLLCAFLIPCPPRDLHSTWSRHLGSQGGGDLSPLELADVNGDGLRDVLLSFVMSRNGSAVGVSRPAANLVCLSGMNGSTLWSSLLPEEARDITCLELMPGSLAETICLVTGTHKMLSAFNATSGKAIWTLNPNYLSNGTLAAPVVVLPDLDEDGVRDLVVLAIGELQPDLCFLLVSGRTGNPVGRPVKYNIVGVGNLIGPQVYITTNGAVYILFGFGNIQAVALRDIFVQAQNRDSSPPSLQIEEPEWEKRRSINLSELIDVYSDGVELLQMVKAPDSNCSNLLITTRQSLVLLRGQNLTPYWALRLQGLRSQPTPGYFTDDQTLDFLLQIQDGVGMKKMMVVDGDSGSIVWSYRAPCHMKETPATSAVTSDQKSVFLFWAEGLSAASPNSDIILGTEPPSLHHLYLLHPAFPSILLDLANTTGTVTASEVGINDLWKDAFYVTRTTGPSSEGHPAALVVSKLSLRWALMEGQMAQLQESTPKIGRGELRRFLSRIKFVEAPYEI
# Sequence of UniProt P51114 (P51114 whole entry, one chain of several): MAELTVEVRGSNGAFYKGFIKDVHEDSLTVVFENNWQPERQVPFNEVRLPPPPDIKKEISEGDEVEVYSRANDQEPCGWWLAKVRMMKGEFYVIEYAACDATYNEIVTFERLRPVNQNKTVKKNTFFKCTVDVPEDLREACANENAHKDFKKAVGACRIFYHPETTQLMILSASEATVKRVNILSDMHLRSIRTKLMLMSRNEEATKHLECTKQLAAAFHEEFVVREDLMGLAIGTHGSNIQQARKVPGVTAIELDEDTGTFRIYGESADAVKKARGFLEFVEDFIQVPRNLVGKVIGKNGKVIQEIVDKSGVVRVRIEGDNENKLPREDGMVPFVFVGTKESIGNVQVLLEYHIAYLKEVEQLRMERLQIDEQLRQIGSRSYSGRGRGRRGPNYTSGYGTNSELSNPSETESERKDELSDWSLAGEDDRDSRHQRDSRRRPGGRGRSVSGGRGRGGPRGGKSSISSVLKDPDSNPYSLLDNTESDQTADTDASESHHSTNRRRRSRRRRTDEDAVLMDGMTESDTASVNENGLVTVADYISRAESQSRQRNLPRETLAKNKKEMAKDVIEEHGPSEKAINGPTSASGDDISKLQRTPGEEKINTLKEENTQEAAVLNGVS
# Sequence of UniProt O43148 (O43148 whole entry): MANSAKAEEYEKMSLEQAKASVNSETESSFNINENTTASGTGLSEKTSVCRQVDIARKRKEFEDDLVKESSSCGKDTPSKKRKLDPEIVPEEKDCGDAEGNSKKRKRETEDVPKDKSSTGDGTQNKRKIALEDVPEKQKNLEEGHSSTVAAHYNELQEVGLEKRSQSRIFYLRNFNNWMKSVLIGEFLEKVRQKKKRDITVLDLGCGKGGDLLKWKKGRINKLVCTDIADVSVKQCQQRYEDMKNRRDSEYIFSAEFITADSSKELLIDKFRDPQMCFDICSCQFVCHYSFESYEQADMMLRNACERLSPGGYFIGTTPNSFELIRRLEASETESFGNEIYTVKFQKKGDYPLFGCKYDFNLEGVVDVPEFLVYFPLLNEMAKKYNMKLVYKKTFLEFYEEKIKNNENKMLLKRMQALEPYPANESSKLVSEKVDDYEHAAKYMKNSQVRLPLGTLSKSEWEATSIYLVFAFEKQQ
# Sequence of UniProt P36873 (P36873 whole entry, looked up, one chain of several): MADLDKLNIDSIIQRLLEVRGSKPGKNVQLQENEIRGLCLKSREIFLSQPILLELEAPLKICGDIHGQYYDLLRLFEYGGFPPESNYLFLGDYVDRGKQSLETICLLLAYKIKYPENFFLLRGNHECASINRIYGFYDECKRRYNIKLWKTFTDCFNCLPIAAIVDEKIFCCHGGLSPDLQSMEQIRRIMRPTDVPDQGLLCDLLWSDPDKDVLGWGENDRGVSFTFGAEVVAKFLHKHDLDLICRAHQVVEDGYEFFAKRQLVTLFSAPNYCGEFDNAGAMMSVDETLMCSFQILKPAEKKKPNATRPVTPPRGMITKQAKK
# Sequence of UniProt Q15262 (Q15262 whole entry, one chain of several): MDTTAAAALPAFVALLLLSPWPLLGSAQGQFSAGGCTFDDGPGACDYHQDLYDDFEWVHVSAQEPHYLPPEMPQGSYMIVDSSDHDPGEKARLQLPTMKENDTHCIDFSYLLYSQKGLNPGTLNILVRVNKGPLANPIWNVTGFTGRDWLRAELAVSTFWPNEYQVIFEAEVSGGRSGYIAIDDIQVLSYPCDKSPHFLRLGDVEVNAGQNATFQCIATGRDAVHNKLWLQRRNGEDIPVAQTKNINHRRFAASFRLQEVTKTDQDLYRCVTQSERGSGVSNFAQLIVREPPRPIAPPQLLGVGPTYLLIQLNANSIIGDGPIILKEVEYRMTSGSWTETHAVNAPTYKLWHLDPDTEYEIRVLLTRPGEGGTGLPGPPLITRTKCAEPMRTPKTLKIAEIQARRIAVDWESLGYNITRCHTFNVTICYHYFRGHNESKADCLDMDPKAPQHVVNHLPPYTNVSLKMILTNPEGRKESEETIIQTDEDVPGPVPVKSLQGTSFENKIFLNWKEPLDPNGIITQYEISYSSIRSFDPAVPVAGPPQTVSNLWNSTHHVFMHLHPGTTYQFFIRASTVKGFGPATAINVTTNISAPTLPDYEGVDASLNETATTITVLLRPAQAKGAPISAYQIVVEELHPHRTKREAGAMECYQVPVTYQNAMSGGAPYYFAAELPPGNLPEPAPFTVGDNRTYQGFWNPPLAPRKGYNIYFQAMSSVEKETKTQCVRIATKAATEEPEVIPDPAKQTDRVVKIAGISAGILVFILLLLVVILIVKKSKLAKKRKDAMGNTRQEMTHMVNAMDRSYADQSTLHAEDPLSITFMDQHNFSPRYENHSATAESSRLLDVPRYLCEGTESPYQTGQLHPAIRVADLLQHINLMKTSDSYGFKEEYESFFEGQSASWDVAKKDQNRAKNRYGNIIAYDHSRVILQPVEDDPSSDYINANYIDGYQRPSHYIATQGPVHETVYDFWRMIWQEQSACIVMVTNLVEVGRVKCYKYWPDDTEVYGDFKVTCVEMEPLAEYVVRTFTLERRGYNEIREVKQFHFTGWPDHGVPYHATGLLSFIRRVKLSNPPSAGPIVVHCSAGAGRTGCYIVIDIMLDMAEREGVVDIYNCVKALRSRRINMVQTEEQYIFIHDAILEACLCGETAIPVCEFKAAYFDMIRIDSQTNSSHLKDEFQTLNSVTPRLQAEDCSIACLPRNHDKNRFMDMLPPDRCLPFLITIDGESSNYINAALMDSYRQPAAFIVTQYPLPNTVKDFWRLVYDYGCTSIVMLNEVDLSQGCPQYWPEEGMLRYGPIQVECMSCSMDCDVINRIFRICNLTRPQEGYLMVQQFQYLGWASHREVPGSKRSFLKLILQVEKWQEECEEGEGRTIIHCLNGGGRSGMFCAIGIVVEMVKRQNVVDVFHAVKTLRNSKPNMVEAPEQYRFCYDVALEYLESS
# Sequence of UniProt Q8N465 (Q8N465 whole entry, one chain of several): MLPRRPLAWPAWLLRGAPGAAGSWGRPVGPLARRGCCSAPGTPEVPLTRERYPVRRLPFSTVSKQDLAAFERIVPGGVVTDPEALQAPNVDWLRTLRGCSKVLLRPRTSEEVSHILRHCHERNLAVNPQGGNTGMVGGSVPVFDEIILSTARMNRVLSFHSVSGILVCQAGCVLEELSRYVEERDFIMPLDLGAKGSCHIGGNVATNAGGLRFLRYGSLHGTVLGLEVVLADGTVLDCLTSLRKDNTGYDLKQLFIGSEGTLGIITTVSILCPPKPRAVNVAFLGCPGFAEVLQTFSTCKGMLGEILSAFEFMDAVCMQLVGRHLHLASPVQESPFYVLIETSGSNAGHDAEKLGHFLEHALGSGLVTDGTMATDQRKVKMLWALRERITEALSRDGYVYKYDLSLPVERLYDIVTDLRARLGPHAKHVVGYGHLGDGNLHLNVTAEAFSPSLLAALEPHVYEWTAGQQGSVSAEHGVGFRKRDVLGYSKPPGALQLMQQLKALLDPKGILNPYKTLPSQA
Target,NP40-soluble protein abundance (concentration: 1mM),NP40-soluble protein abundance (concentration: 2mM),NP40-soluble protein abundance (concentration: 4mM),NP40-soluble protein abundance (concentration: 6mM),NP40-soluble protein abundance (concentration: 8mM),NP40-soluble protein abundance (concentration: 10mM)
A0A0B4J220 (UniProt E9PRG8),1.14 ± 0.051,1.15 ± 0.057,1.2 ± 0.045,1.26 ± 0.1,1.4 ± 0.053,1.39 ± 0.046
F8WCF9|G5E9E8|Q8N465|Q8N465-2|Q8N465-3 (UniProt Q8N465),0.983 ± 0.03,1.01 ± 0.012,0.992 ± 0.01,1.04 ± 0.035,1.02 ± 0.032,1.03 ± 0.02
CAND2 (UniProt O75155),0.973 ± 0.018,0.942 ± 0.027,0.986 ± 0.045,1 ± 0.066,1.01 ± 0.031,1.02 ± 0.023
E9PGC5|Q15262-2|Q15262-3|Q15262-4|Q5TG12|Q15262 (UniProt Q15262),1.02 ± 0.011,1.04 ± 0.053,1.02 ± 0.028,1.01 ± 0.015,0.997 ± 0.011,1.01 ± 0.019
E7ESS3|K7EKW3|Q71RG4|Q71RG4-2 (UniProt Q71RG4),1.01 ± 0.037,1.03 ± 0.045,1 ± 0.039,0.996 ± 0.012,1.01 ± 0.037,1 ± 0.032
C9JEJ2|H7BZN1|P49585|C9J050 (UniProt P49585),1.01 ± 0.028,1.02 ± 0.022,1.02 ± 0.015,0.993 ± 0.027,1 ± 0.02,0.996 ± 0.01
F8W1A0|P36873 (UniProt P36873),0.983 ± 0.022,0.928 ± 0.056,0.972 ± 0.014,0.985 ± 0.03,0.986 ± 0.021,0.9667 ± 0.0073
A0A0A0MTG1|A0A0G2JIA5|A0A140T8Y0|A0A140TA35|A0A140TA36|A0A140TA40|A0A140TA45|Q5ST30|Q5ST30-4|A0A0G2JL52|B4E0K6|B7ZL25 (UniProt Q5ST30),1 ± 0.017,0.992 ± 0.051,0.992 ± 0.02,0.98 ± 0.034,0.979 ± 0.022,0.969 ± 0.04
CCDC85C (UniProt A6NKD9),0.9594 ± 0.0012,1.0044 ± 0.00019,0.953 ± 0.035,0.9849 ± 0.007,0.9793 ± 0.0043,0.9704 ± 0.0054
E7EQY1|Q96C01 (UniProt Q96C01),1.01 ± 0.036,1.11 ± 0.07,0.988 ± 0.082,0.991 ± 0.062,0.958 ± 0.062,0.968 ± 0.11
M0QXA7|O95785-3 (UniProt O95785),1.02 ± 0.031,1.04 ± 0.029,1.06 ± 0.013,1.04 ± 0.034,1.02 ± 0.023,1.07 ± 0.032
UniProt A2RU67,0.9918 ± 0.004,1.03 ± 0.031,1.02 ± 0.021,1 ± 0.019,1 ± 0.017,1.03 ± 0.016
F8VX10|F8VXI8|Q9H9L4 (UniProt Q9H9L4),1.01 ± 0.014,1.06 ± 0.033,1.05 ± 0.033,1.02 ± 0.066,1.031 ± 0.0027,1.04 ± 0.044
ZC3H11A (UniProt O75152),0.86 ± 0.11,0.883 ± 0.1,0.853 ± 0.13,0.936 ± 0.094,0.933 ± 0.098,1.03 ± 0.098
E7EQN5|P98171|P98171-2 (UniProt P98171),0.999 ± 0.013,0.997 ± 0.05,1.02 ± 0.032,1.03 ± 0.077,1.01 ± 0.056,1.04 ± 0.023
F5H0R1|Q9H6E5 (UniProt Q9H6E5),0.994 ± 0.023,1.01 ± 0.039,1.02 ± 0.016,0.973 ± 0.032,0.983 ± 0.024,0.978 ± 0.025
A0A0A0MQS0|A8MW92|F8W9L8|A8MW92-4 (UniProt A8MW92),0.995 ± 0.044,1.11 ± 0.088,1.1 ± 0.041,1.15 ± 0.036,1.17 ± 0.081,1.26 ± 0.019
C9JKL2|O95772|O95772-2|C9J3F5|C9JJ39|C9JPX5 (UniProt O95772),1.02 ± 0.019,1.04 ± 0.036,1.01 ± 0.016,0.989 ± 0.028,0.989 ± 0.019,1 ± 0.034
E9PDF6|O43795|O43795-2 (UniProt O43795),2.06 ± 0.29,2.04 ± 0.2,2.31 ± 0.29,2.37 ± 0.28,2.45 ± 0.32,2.39 ± 0.27
F8VVZ0|P61020 (UniProt P61020),1.03 ± 0.028,0.993 ± 0.013,1.01 ± 0.024,1.07 ± 0.026,1.08 ± 0.064,1.05 ± 0.018
J3KQH6|P78364 (UniProt P78364),1.01 ± 0.067,1.01 ± 0.02,1.01 ± 0.018,1.04 ± 0.047,1.03 ± 0.025,1.05 ± 0.032
H7C5A7|O14734 (UniProt O14734),0.962 ± 0.017,0.932 ± 0.036,0.956 ± 0.013,0.984 ± 0.061,0.97 ± 0.015,0.961 ± 0.02
H3BLV9|Q5R363|Q96SB4|Q96SB4-3|Q96SB4-4 (UniProt Q96SB4),1.08 ± 0.011,1.14 ± 0.035,1.22 ± 0.035,1.29 ± 0.036,1.359 ± 0.011,1.46 ± 0.044
D6REA0|O75879 (UniProt O75879),0.962 ± 0.026,0.9665 ± 0.0091,0.968 ± 0.036,1.03 ± 0.028,0.986 ± 0.038,1.003 ± 0.0032
F8VU90|Q9NYL4|Q9NYL4-2 (UniProt Q9NYL4),1.01 ± 0.042,1.04 ± 0.043,1.07 ± 0.062,0.997 ± 0.031,0.999 ± 0.084,0.994 ± 0.12
B4DXZ6|P51114 (UniProt P51114),1.12 ± 0.029,1.17 ± 0.039,1.3 ± 0.055,1.43 ± 0.15,1.55 ± 0.2,1.62 ± 0.2
G3V4X1|P62191|P62191-2 (UniProt P62191),0.942 ± 0.045,0.906 ± 0.049,0.888 ± 0.079,0.896 ± 0.1,0.882 ± 0.1,0.89 ± 0.12
C9JYN0|Q16563-2|Q16563 (UniProt Q16563),1.01 ± 0.015,1.06 ± 0.12,1.05 ± 0.042,1.12 ± 0.12,1.12 ± 0.057,1.14 ± 0.17
L0R819 (UniProt Q9NWL6),1.04 ± 0.017,1.03 ± 0.074,1.01 ± 0.026,0.996 ± 0.089,0.972 ± 0.055,1 ± 0.044
UniProt O43148|O43148-2,0.996 ± 0.013,1.01 ± 0.011,0.992 ± 0.017,0.992 ± 0.027,0.985 ± 0.029,1 ± 0.033
